# High-throughput results deposited in PubChem by National Center for Advancing Translational Sciences (NCATS).
# TRPV1 agonist = agonists of human vanilloid receptor 1 (TRPV1). Q8NER1. TRPV1-expressing cells, Fluo-8 calcium influx, agonist mode. activation, % at 8.33 µM. hit rate 0.19% among 320,000. AID 540275; in the data active = activation above about 80%; inconclusive = between about 30% and that limit; note: 0% is about no effect
#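 Fluo-8 calcium influx in TRPV1-expressing cells, kinetic read (ex 480/em 520 nm). Compound added and read 3 min for agonist activity, followed by capsaicin at EC20 final and 2 min further read for enhancement.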
# Giardia killer = Giardia lamblia killing | activity change, % at 7.66 µM, hits read low | hit rate 0.15% among 340,000 | AID 540267 | Giardia lamblia trophozoite viability; in the data active = activity change below about -80%; inconclusive = between about -30% and that limit;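 note: parasites exposed to compound for two days anaerobically before the ATP read; % is set by controls: 0 for no effect and ±100 for the full control effect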
#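 Giardia trophozoites, 100 cells per well, were exposed to compounds for 48 hrs at 37 deg C under anaerobic conditions; viability was then read as ATP content by bioluminescence after 15-30 min at room temperature.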
# TRPV1 potentiator = human TRPV1 potentiation. Q8NER1. TRPV1-expressing cells, Fluo-8 calcium influx, capsaicin EC20 potentiation. potentiation, % at 8.33 µM. hit rate 0.02% among 320,000; in the data active = potentiation above about 80%; inconclusive = between about 30% and that limit; note: 0% is about no effect
#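 TRPV1-expressing cells were cultured overnight at 35.5C and loaded with Fluo-8 calcium dye for 40 to 90 min at room temperature. After a 10 s baseline, compound was added and calcium influx was read kinetically for 3 min (ex 480/em 520 nm).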
# ELG1 repair inh = inhibitors of ELG1-dependent DNA repair in HEK293T cells. HEK293T ELG1-luciferase reporter, luminescence, 16 h; DNA damage induced by 5-fluorouridine. Potency, µM (doses to about 46.1 µM), for the others: top-dose activity change, negative = inhibition, most hits filed as inhibitors. hit rate 2.3% among 330,000. AID 504467; note: potency is the fitted concentration of half-maximal effect; % is set by controls: 0 for no effect and ±100 for the full control effect; nearly all actives have a fitted effect of over 55% in size
#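 Overnight (16 hr) co-exposure of 2,000 cells/well to 5-fluorouridine and compound at 37 °C preceded detection. Luciferase was quantified via ONE-Glo luminescence; loss of signal denotes inhibition.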
# FUS suppressor = rescues growth of FUS-expressing yeast; S. cerevisiae FUS-expressing, growth rescue, OD600, 24 h; Potency, µM (top dose mostly 76.6 µM), usual class: activators; hit rate 0.24% among 390,000; AID 1347120;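 note: potency is the fitted concentration of half-maximal effect; plate controls were DMSO vehicle for no effect and reference control for full effect; nearly all actives have a fitted effect of over 55% in size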
#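 Yeast FUS proteinopathy model; galactose-induced FUS (2%), starting OD 0.005. Cpds in dilution series, 24hr, 30C, 99% humidity. Abs 600 nm growth. Pos ctrl CP55940 (top 92uM final); neg ctrl DMSO.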
# An asterisk follows results filed as active; i = inactive; ? = inconclusive; nt = not tested or not shown. Rows were chosen to be rich in hits. Some 2.3% of all compounds tested hit in one or more screens of this group. Unless noted, calls come from the whole dose curve; as a rule, active = well fitted curve in the direction sought with a large enough effect; inconclusive = small, poorly fitted or top-dose-only effect, or another doubt; inactive = no such curve, though single readings can be large; an effect the other way counts as inactive or inconclusive.
SMILES,TRPV1 agonist,Giardia killer,TRPV1 potentiator,ELG1 repair inh,FUS suppressor
CC(C)NC(=O)C1CCN(C(=O)c2cc3sccc3n2Cc2ccc(F)cc2)CC1,4,2,18,18µM*,i
O=C(Nc1ccccc1)c1ccc(F)c(S(=O)(=O)N2CCOCC2)c1,?,5,-27,15µM*,i
CCCCn1c(CN(Cc2ccccc2)Cc2ccccc2)nc2c1c(=O)n(C)c(=O)n2C,nt,-5,nt,nt,i
CC(C)(C)c1ccc(C(=O)N/N=C/c2ccccn2)cc1,83*,-1,-2,?,i
O=S(=O)(c1ccc(Cl)cc1)c1nc(-c2cccs2)oc1SCc1ccc(F)cc1,nt,nt,nt,nt,i
COc1ccc(N2CCN(Cc3nc(N)nc(Nc4ccc(C)c(Cl)c4)n3)CC2)cc1,-1,-3,7,13µM*,i
CCc1cccc(C)c1NC(=O)Cn1ccn(-c2cccc(OC)c2)c(=O)c1=O,nt,nt,nt,nt,i
CCN1C(=O)[C@H]2[C@@H](c3ccc(-c4ccc(OC)cc4)cc3)N3CCC[C@@]3(C(=O)OC)[C@H]2C1=O,4,-8,-20,?,28µM*
CN(C)S(=O)(=O)c1cccc(COC(=O)c2ccc(Cl)cc2O)c1,1,9,-4,-7%,i
CCCOc1ccc(OC(=O)c2sc3ncn(Cc4cccc(F)c4)c(=O)c3c2C)cc1,nt,nt,nt,nt,i
CN(C)N1C(N)=C(C#N)C(c2cccc3ccccc23)C2=C1CC(c1ccccc1)CC2=O (stereo not drawn),1,-1,25,16µM*,i
COc1cc(CCC(=O)Nc2ccc(Cl)c(C(F)(F)F)c2)cc(OC)c1OC,-1,-14,?,?,nt
CCc1ccc(-n2nc(CO)c(C(=O)NC(C)c3ccc(Cl)cc3)n2)cc1 (stereo not drawn),nt,nt,nt,nt,i
C#CCOCCOCCOCCNc1nc(N2CCN(C(=O)CCCCCCCCCCNC(=O)[C@H](CCC(=O)O)n3cc(CCCCCN)nn3)CC2)nc(N2CCN(C(=O)CCCCCCCCCCNC(=O)[C@@H]([C@H](C)O)n3cc(C)nn3)CC2)n1,3,8,26,?,13µM*
Cc1ccc(NC(=S)Nc2cccnc2)c(S(=O)(=O)N2CCCCC2)c1,2,-4,4,?,35µM*
O=C(O)c1cccc(S(=O)(=O)N2CCCC2)c1,-3,-9,4,19%,i
O=[N+]([O-])c1c(NCCO)cc(N2CCCCCC2)c2nonc12,0,1,-6,-1%,i
O=C(Oc1cccc(/C=N/Nc2nc(Nc3ccccc3)nc(N3CCOCC3)n2)c1)c1ccco1,7,17,14,9.2µM*,nt
CCOc1ccc2nc(NC(=O)c3ccc(OC)c(S(=O)(=O)N4CCOCC4)c3)sc2c1,-2,9,-3,13µM*,i
COc1ccccc1NC(=O)Cn1cnc2sc(C(=O)Nc3cc(OC)c(OC)c(OC)c3)c(C)c2c1=O,0,37,-7,8.2µM*,i
COCC(=O)N(c1ccc(C(C)(C)C)cc1)C(C(=O)NC(C)(C)C)c1cccnc1 (stereo not drawn),nt,nt,nt,nt,i
COc1ccc(S(=O)(=O)Nc2ccc3c(c2)C(=O)N([C@H](C)CO)C[C@H](C)[C@@H](CN(C)C(=O)Nc2ccc(F)cc2)OCCCC[C@H](C)O3)cc1,nt,nt,nt,nt,25µM*
COc1cc(OC)cc(-c2nc(-c3ccc4c(c3)[nH]c(=O)n4C)no2)c1,nt,nt,nt,nt,i
OCCNc1nc(-c2cccnc2)nc2ccccc12,-3,-11,11,0%,i
COc1ccc(NC(=O)OCCn2c([N+](=O)[O-])cnc2C)cc1,-3,-87*,?,15%,i
SMILES,TRPV1 agonist,Giardia killer,TRPV1 potentiator,ELG1 repair inh,FUS suppressor
FC(F)(F)COc1cc(-c2nnc(SCc3ccccc3)n2Cc2ccco2)cc(OCC(F)(F)F)n1,6,16,?,18µM*,i
CCCCSCCCNC(=O)C1CCN(Cc2nc(-c3ccc(CC)cc3)oc2C)CC1,nt,nt,nt,nt,i
Cc1cc(NC(=O)Nc2nnc(N3CCCCCC3)s2)ccc1Br,nt,nt,nt,nt,i
Cc1nc(-c2ccccc2)[nH]c(=O)c1Oc1ccc(Cl)cc1Cl,?,-11,-6,8.2µM*,i
COc1cccc(OCc2cc(C3Nc4ccccc4C(=O)N3c3ccccc3)ccc2OC)c1 (stereo not drawn),nt,15,nt,nt,nt
C=CCNC(=O)c1oc2ccc(S(=O)(=O)N3CCC4(CC3)OCCO4)cc2c1C,-2,0,10,?,i
CCN(CC(=O)Nc1ccc(C(=O)Nc2ccc(OC)cc2)cc1)Cc1nc2ccccc2c(=O)[nH]1,0,-4,0,6.5µM*,i
